# This is one part of a sample in which hits are shown more often than they occur.
# mHTT-CaM PPI inh: disrupts binding of mutant huntingtin to calmodulin | P42858 | AlphaScreen His-mHTT/GST-CaM binding, luminescence | inhibition, % at 15 µM | hit rate 3.6% among 190,000 | AID 1671202;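 also: 0% = both proteins with DMSO and 100% = one protein alone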
# Pf apPOL inh: Pf-apPOL DNA polymerase inhibition. hit rate 0.25% among 210,000. inhibition, % at 10 µM. AID 1794808. Recombinant Pf-apPOL, molecular beacon fluorescence, 1.5 h
# The depositor's hits bear a star; x = not tested or not shown. Rule as the data show it: active = inhibition above about 50%; inactive = the rest.
SMILES,mHTT-CaM PPI inh,Pf apPOL inh
CN(C)c1ccc(/C=C/C=C2/SC(=Nc3ccccc3)NC2=O)cc1,43,0
Cc1oc(C2CCN(C(=O)c3c(F)cccc3Cl)CC2)nc1C(=O)N1CCCCC1,7,-3
Cc1ccsc1C1C(C#N)=C(N)N(c2ccc(S(N)(=O)=O)cc2)C2=C1C(=O)CC(C)(C)C2 (stereo unspecified),13,0
CC(C(=O)N1CCC(N2CCc3ccccc32)CC1)c1ccccc1 (stereo unspecified),68*,4
O=C(CN1CCN(c2ccc(F)cc2)CC1)Nc1ccc(Cl)c(Cl)c1,58*,4
COc1ccc(C2Oc3c(OC)cccc3C3CC(c4ccco4)=NN32)cc1OC (stereo unspecified),44,-21
O=C(c1ccccc1)N1CCCC2(C1)Nc1ccccc1NC2=NC1CCCC1 (stereo unspecified),32,2
CCc1ccc(C2=Cc3ccccc3C(CC(=O)C3CC3)N2c2ccc(-c3cncnc3)cc2)cc1 (stereo unspecified),100*,-2
Cc1cccc(CSc2nc3ccccc3[nH]2)c1,-29,4
CC1CCN(C(=O)c2ccc(OCC3CCCN(C(=O)c4cccs4)C3)cc2)CC1 (stereo unspecified),3,-3
O=C(c1ccc(F)c(F)c1)N1CCC(CCOc2ccccc2F)CC1,-32,0
COCCN=C1Nc2ccccc2NC12CCCN(C(=O)c1ccc(OC)c(OC)c1)C2 (stereo unspecified),6,-1
COc1ccc(CNc2ccc(C)c(C)c2)c(OC)c1,58*,-5
CCCN=Cc1c(C)[nH]n(-c2ccc(Cl)cc2)c1=O,2,1
O=C(Nc1ccc(F)cc1)c1cc([N+](=O)[O-])nn1Cc1ccccc1,3,-8
Cc1sc(N)nc1-c1ccc(Cl)cc1,-7,-20
COCCn1cc2c3c(cccc31)CN(C(=O)Nc1cc(OC)ccc1OC)CC2,17,-4
COc1cc(C2Nc3cccc4cccc(c34)N2)cc(OC)c1OC,28,9
CCOc1ccccc1CN1CCc2nc(N3CCN(c4ccccc4F)CC3)ncc2C1,66*,4
O=C(CC(c1ccccc1)c1ccccc1)NCCn1nc(-c2ccc(F)cc2)ccc1=O,95*,-13
COc1ccccc1CNC(=O)c1ccc(N2CCNC(c3ccccc3)C2)nc1 (stereo unspecified),20,-3
CC1=NN(c2ccccc2)C(=O)/C1=C/c1ccc(O)c(Cl)c1,22,1
COc1ccc(C2C=C(c3ccc(Cl)cc3)Nc3ncnn32)c(OC)c1OC (stereo unspecified),89*,-3
CC(=O)c1c(-c2ccccc2)c2cc(Br)ccc2[nH]c1=O,58*,1
O=C1C(=O)N(CCc2ccccc2)c2ccc(Cl)cc21,34,-4
SMILES,mHTT-CaM PPI inh,Pf apPOL inh
COc1ccc(/C=C2\SC(=O)N(Cc3ccc(Cl)cc3)C2=O)cc1,6,-2
O=c1c(-c2ccc(Cl)cc2)coc2cc(OC3OC(CO)C(O)C(O)C3O)ccc12 (stereo unspecified),4,-120
O=[N+]([O-])c1ccccc1-c1ccc(CN2CCN(c3ccccc3F)CC2)o1,23,-4
O=c1oc2cc(Br)c(O)c(Br)c2s1,100*,1
COc1ccc(NC(=O)CN2CCC3(CC2)N=C(c2cccc(F)c2)C(=O)N3)cc1OC,30,1
c1ccc2[nH]c(CCn3c4c(c5ccccc53)CCCC4)nc2c1,66*,x
c1ccc(COc2ccc(CCC3OCCO3)cc2)cc1,x,-11
O=C(Nc1cccc(F)c1)N1CCCC2(C1)Nc1cccnc1NC2=NCc1ccccc1 (stereo unspecified),64*,-8
N#CC1=C(N)Oc2c([nH]c(=O)[nH]c2=O)C1c1ccccc1[N+](=O)[O-] (stereo unspecified),-6,-2
O=C1CC(c2ccc3c(c2)OCO3)CC2=C1C(c1ccc3c(c1)OCO3)Nc1ccccc1N2 (stereo unspecified),27,-2
COc1cc(/C=C2\C(=O)NC(=O)N(c3ccc(C)cc3)C2=O)cc(Cl)c1O,4,1
CCCNC(=O)c1ccc2ncc3c(=O)n(-c4ccc(C)c(C)c4)[nH]c3c2c1,21,11
O=C1OC(c2cccc(F)c2)=N/C1=C\c1ccccc1,6,-5
O=C1Nc2ccc(F)cc2/C1=C\c1c(Cl)cccc1Cl,100*,-3
COc1ccc(CC(=O)Nc2cc(Cl)c(OC)cc2OC)cc1,0,-6
O=[N+]([O-])c1cccc(C2Nc3c(cccc3[N+](=O)[O-])C3C=CCC32)c1 (stereo unspecified),72*,-6
Cc1cccc(-c2noc(NC(=O)NNc3c(Cl)cccc3Cl)n2)c1,x,4
O=C(COc1ccc(I)cc1)Nc1ccccc1-c1ccccc1,-40,-4
N#CC1=C(O)NC(=O)C([n+]2ccccc2)C1c1ccccc1I (stereo unspecified),34,7
COc1cccc(C2C=C(c3ccc(F)cc3)Nc3ncnn32)c1OC (stereo unspecified),56*,-5
Cc1cccc(N2CC(C(=O)NCc3ccccn3)CC2=O)c1 (stereo unspecified),61*,-14
Cc1onc(-c2ccccc2)c1C1=N/C(=C\C=C\c2ccccc2)C(=O)O1,68*,-2
COc1ccccc1C(=O)Nc1c2c(nn1-c1cccc(C)c1)CSC2,3,-4
COc1ccc(NC(=O)CN2CCN(C3c4ccccc4-c4ccccc43)CC2)cc1,55*,2
CC(C)(C)c1cc(C(=O)ONC(=O)c2ccccc2)nn1-c1c(Cl)cc(Cl)cc1Cl,x,3
SMILES,mHTT-CaM PPI inh,Pf apPOL inh
CC(C)CC(=O)N1CCc2cn(CC(C)C)c3cccc(c23)C1,41,-1
O=C1c2ccccc2C(=O)N1c1cccc(-c2csc(=Nc3ccccc3)n2CCO)c1,31,-1
COc1ccc(Cl)cc1NS(=O)(=O)c1cccc([N+](=O)[O-])c1,12,-5
COc1ncnc2c1C(c1cccc([N+](=O)[O-])c1)c1c(OC)ncnc1O2,7,-6
C=CCn1c(-c2ccccc2)csc1=Nc1c(C)n(C)n(-c2ccccc2)c1=O,4,-4
CCOc1ccc(N2CC(c3nnc(NC(=O)c4ccc(Cl)cc4)o3)CC2=O)cc1 (stereo unspecified),9,-2
COc1ccc(C=Nc2ccc(C)cc2C)cc1O,7,8
CCCNC(C)=C(C(=O)OCC)C(=S)Nc1ccc(OCC)cc1,x,4
COc1ccc(C2/C=C\CN(C(=O)C3CCCCC3)CC(=O)N2Cc2ccc(F)cc2)cc1 (stereo unspecified),29,2
COc1ccc(C(=O)Nc2ccccc2C(N)=O)cc1,6,-2
CCN1c2cc(C)ccc2-n2cccc2C12CCN(C(=O)c1ccc3c(c1)OCO3)CC2,66*,-4
CCOc1ccc2c(=O)c(-c3ccc(OC)cc3)coc2c1,-3,-9
Cc1nc2sccn2c1-c1csc(Nc2ccccn2)n1,29,-1
CCC1(CC)OC(c2c([N+](=O)[O-])cc([N+](=O)[O-])cc2[N+](=O)[O-])Nc2ccccc21 (stereo unspecified),79*,0
COc1ccc(C2CC(=O)Oc3c(C(CCN4CCCCC4)c4ccc(N(C)C)cc4)c(OC)cc(OC)c32)cc1 (stereo unspecified),101*,1
Clc1cccc(C2Oc3ccccc3C3CC(c4ccccc4)=NN32)c1Cl (stereo unspecified),-9,x
O=c1c2c(n(Cc3ccccc3)c3cc(Cl)ccc13)OCC2,37,1
CC(C)c1nnc(C2CCN(C(=O)c3cnc4ccccc4n3)CC2)o1,100*,-7
O=C1C(=Cc2ccco2)COCC1=Cc1ccco1,x,8

# Bioassay records as filed in PubChem.
